system: PPARg:RXRa DBDmut IVT, anti-RXR (DBD mutation: RXRa K156A/R161A, NR concentration 270 nM, RXRa partner concentration 90 nM); test: PBM binding z-score (relative to random genomic background probes); higher = stronger binding; sequences stand for … in GC…GCGATTGACAGCGTAGAATGAAGG
How it was run: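 The probes on custom Agilent 4×180K protein-binding microarrays were double-stranded, with 34-nt variable regions bearing direct-repeat seeds, single-nucleotide variants, half-site ablations and random human genomic background sequences. Incubation lasted 1 h with ligand-free nuclear receptor dimers in PBS pH 7.4, 2% milk, 0.02% Triton X-100, 1 mM DTT, 0.2 mg/mL BSA and 0.4 mg/ml salmon testes DNA. Antibodies against each partner (one per run) detected bound dimers, and fluorescence scans were regression-normalized. Binding z-scores take the random background probes as reference.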

| Sequence | PBM binding z-score |
| --- | --- |
| CGAACTAGGTCAAGGAAAGTGAATCTCCGCACGC | 7.89 |
| TGTCAAAGTTCAAAGGTAACGTAAGTATCCACAC | 0.64 |
| GCTGCTAGGTCAACTGATGGTCAGCCAAAGCTCG | 4.84 |
| CATGCAGGGTCAGCTAGGCCAGAGTAGGGACGGC | 0.734 |
| TCATGTAGATCAACAGGAGGTTAAGAAAGATCGA | 1.44 |
| TTACCAAGGAGAAAGGTCGTTGATGCACGCCTTG | 0.0947 |
| AGTTAAAGTTCATCTAGGTAACGTAAGATATGCT | 1.51 |
| CGAACTAGGTCATTGACAGGCCAGTGAATAGTAA | 8.3 |
| GCTGCTAGGTCAACTGATGGTCAGGTAAAGCTCG | 4.69 |
| TCTAGCAGGCCAGAGGGTCACACAAGAGGTACGG | 1.19 |
| ATATGTCGGTTAGCTGGGGTCATTCAGACTAGGC | 1.3 |
| TCATATAGGTAATTCAGGTGAAAGTCGGCATCTA | 4.31 |
| CCTCGAAGGACAGAAGGTCAGAGCTGTCCGCTTT | -0.0695 |
| TGAATGATGTTAAAGATCAGGGAACGTGGCGTCG | -0.672 |
| TCCTATAGGTAATACAGGTGAAAGTCGGCATCTA | 2.84 |
| ACTAGCAGGCCAAGTTGGGGTCACTCAAACAAAG | 1.25 |
| CGTCCAAGGTCATAGGAGGGCAGTGAAGACAGAT | 3.1 |
| ATCTAAAGGTCGACGAGGTGAGTATACACCGTTT | 0.916 |

Source: the supplement of paper PMC6555819
